SMILES strings stand for the structures. Among all 93,000 compounds or so, about 180 (0.19%) were called active. The full list was thinned out, with actives kept by preference. A number with no mark means an inactive call.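 How the source made its calls: active means activation above the screen mean plus 3 SD, with well images confirming the hit on visual review (cut at about 28% in these data, passing the limit was not always enough); inconclusive means activation above that limit but images do not confirm it; inactive means activation not above that limit.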

This assay is described as follows: potentiators of TNFa-induced VCAM1 expression, primary screen, imaging, HUVEC, TNFa stimulus, immunofluorescence (AID 808).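 Further: signal is the number of cytoplasmic VCAM-1 stained grains per positive cell.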 Particulars: HUVEC TNFa-stimulated VCAM-1 immunofluorescence, high-content imaging; at 2 µM; stronger effect = higher value.
Turning to `COC(=O)CN1C(=O)C2(C(C(=O)OC)=C(N)Oc3ccccc32)C2=C1CC(C)(C)CC2=O` (stereo not given), the activation was 33.9% (active).

Turning to `O=C(NCC(c1cccnc1)N1CCN(c2ccccc2)CC1)Oc1ccccc1` (stereo not given), the activation was 1.5%.

For the compound `CCOC(=O)C(O)(c1ccc(N)c(OC)c1)C(F)(F)F` (stereo not given), the activation is -9.7%.

With `c1cncc(CNC2=NCCC2)c1`, the activation is -5.4%.

With `CNC(=O)N(C)c1nnc(C(C)(C)C)s1`, the activation is 4.6%.
